This passage reports indel activity and indel editing activity results from patent US20240035010, “COMPOSITIONS COMPRISING A VARIANT POLYPEPTIDE AND USES THEREOF” (Arbor Biotechnologies, Inc., published 2024).

Holding throughout (settings): tags: pcDNA3.1 expression
The target of assay [1] is T1, variant nuclease E154G/L38G/K221G combination (P14R, D32R, I61R, E311R, E154G, L38G, K221G).
T1 chain: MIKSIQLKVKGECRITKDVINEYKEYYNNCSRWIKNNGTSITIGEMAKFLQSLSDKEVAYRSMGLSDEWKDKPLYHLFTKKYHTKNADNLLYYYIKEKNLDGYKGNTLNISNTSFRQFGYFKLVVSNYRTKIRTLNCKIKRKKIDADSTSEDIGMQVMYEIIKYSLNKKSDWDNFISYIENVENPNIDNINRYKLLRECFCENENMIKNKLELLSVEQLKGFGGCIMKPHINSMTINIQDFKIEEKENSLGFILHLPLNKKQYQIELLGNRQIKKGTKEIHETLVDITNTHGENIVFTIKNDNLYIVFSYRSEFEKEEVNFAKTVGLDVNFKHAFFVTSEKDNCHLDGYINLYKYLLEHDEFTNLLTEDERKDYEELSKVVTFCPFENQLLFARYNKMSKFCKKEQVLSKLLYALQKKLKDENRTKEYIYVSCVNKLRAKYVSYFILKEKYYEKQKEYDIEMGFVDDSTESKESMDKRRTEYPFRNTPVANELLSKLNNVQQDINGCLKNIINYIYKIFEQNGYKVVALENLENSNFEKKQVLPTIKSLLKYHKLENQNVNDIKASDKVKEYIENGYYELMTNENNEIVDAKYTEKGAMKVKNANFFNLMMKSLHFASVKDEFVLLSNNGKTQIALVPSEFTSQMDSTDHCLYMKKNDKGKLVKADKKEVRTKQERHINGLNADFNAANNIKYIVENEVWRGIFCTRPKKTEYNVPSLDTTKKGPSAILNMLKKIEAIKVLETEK
As to the kind of experiment: cell_activity; PAM 5'-TTTA-3'. The procedure:
(§1) Approximately 16 hours prior to transfection, 25,000 HEK293T cells in DMEM/10% FBS+Pen/Strep (D10 media) were plated into each well of a 96-well plate. On the day of transfection, the cells were 70-90% confluent. For each well to be transfected, a mixture of Lipofectamine 2000™ and Opti-MEM™ was prepared and incubated at room temperature for 5 minutes (Solution 1). After incubation, the Lipofectamine 2000™:Opti-MEM™ mixture was added to a separate mixture containing nuclease plasmid, RNA guide plasmid, and Opti-MEM™ (Solution 2). In the case of negative controls, the RNA guide plasmid was not included in Solution 2. Solutions 1 and 2 were mixed by pipetting up and down, then incubated at room temperature for 25 minutes. Following incubation, the Solution 1 and 2 mixture was added dropwise to each well of a 96-well plate containing the cells. Approximately 72 hours post transfection, cells were trypsinized by adding TrypLE™ to the center of each well and incubating at 37° C. for approximately 5 minutes. D10 media was then added to each well and mixed to resuspend cells. The resuspended cells were centrifuged at 500 g for 10 minutes to obtain a pellet, and the supernatant was discarded. […]
(§2) The percentage of NGS reads containing indels (% indels) were calculated. […]

The target in assay [2] is T1, variant nuclease E154G/L38G/K221G …. As to the kind of experiment: cell_activity; PAM 5'-TTTG-3'. The procedure: as §1, §2
Assay [3] shares this target. As to the kind of experiment: cell_activity; PAM 5'-ATTG-3'.

B1: VEGFA crRNA ; VEGFA target (ssRNA ; dsDNA)
RNA: CUUGUUGUAUAUGUCCUUUUAUAGGUAUUAAACAACUCCAGACCACCAAUGGGCAC
DNA 1: TCCAGACCACCAATGGGCAC
DNA 2: GTGCCCATTGGTGGTCTGGA
Take B1: the indel activity in assay [1] is 0.06 fold of WT.

B2: AAVS1 crRNA ; AAVS1 target (ssRNA ; dsDNA)
RNA: CUUGUUGUAUAUGUCCUUUUAUAGGUAUUAAACAACUGAGAAUGGUGCGUCCUAGG
DNA 1: TGAGAATGGTGCGTCCTAGG
DNA 2: CCTAGGACGCACCATTCTCA
With B2, the indel activity in assay [2] was 0.19 fold of WT.

B3: EMX1 crRNA ; EMX1 target (ssRNA ; dsDNA)
RNA: CUUGUUGUAUAUGUCCUUUUAUAGGUAUUAAACAACCCGCCGCUUCCUGAGCCAUC
DNA 1: CCGCCGCTTCCTGAGCCATC
DNA 2: GATGGCTCAGGAAGCGGCGG
On to B3, for which the indel editing activity in assay [3] is 0.17 fold of WT.
